# Values joined by “and” are separate entries in the source; they are usually repeats but may differ in a detail not shown here. Equal values may be shown once. Results filed as inconclusive are left out. A call without a number means that no potency is given here. Active and inactive are the calls of the source. The call rests on the fitted dose curve; in most records, active means well fitted inhibition curve with a large enough effect in the repeat runs; inconclusive means weak or mixed curves; inactive means no such curve, though single readings can be large or run the other way.
# Assay: qHTS assay to identify small molecule antagonists of the thyroid receptor (TR) signaling pathway (AID 743065); further: nearly all actives have a fitted effect of over 55% in size
# Conditions: GH3.TRE-Luc, T3-stimulated luciferase inhibition, 23.5 h; series mostly up to 70.3 µM
# Text: U.S. Tox21 Program National Center for Advancing Translational Sciences [NCATS] NIH Chemical Genomics Center [NCGC] U.S. Environmental Protection Agency [EPA] National Institutes of Environmental Health Sciences [NIEHS] National Toxicology Program [NTP] U.S. Food and Drug Administration [FDA] Tox21 Assay Overview: Thyroid receptor (TR), a nuclear hormone receptor, plays an important role in development, proliferation, differentiation, metabolism, brain function, and cardiovascular system. […] To profile the Tox21 10K compound library in TR signaling, a cell-based GH3-TRE-Luc assay (GH3.TRE-Luc cell line, developed by the laboratory of Dr. Albertinka J. Murk, Wageningen University) was used to measure the inhibition of TR. GH3 (rat pituitary tumor) cells stably expressing a TR activity sensor consisting of two TR response elements and a luciferase reporter gene.
# Tox21 Assay Protocol Summary: GH3.TRE-Luc cells were dispensed at 1500 cells/4 uL/well into 1536-well white solid bottom plates using a Multidrop Combi dispenser (Thermo Fisher Scientific Inc., Waltham, MA). After the assay plates were incubated at 37 C for 4 hours, 23 nL of library compound or DMSO controls was transferred to the assay plates by a pintool station (Kalypsys, San Diego, CA), followed by addition of 1 ul of T3 (1 nM, final concentration in the wells) to stimulate TR transactivation. The assay plates were incubated at 37 C for 23.5 h, and then 1 uL of CellTiter-Fluor reagent (Promega, Madision, WI) of measuring cytotoxicity was added to each well using a Bioraptr Flying Reagent Dispenser (FRD) workstation (Beckman Coulter, Indianapolis, IN, USA). The plates were incubated at 37 C and 5% CO2 for additional 30 min, and fluorescence intensity was measured by a ViewLux plate reader (PerkinElmer, Shelton, CT). For measuring luciferase reporter gene activity, 4 uL of ONE-Glo Luciferase Assay reagent (Promega) was added to each well using a Bioraptr FRD (Beckman Coulter), followed by 30 min incubation at room temperature. The luminescence intensity of plates was recorded by a ViewLux plate reader (PerkinElmer, Shelton, CT).
# Potency means the concentration at half of the fitted maximal effect.
row,Compound,Potency
1,CCCCOC(=O)C(C)Oc1ccc(Oc2ccc(C(F)(F)F)cn2)cc1 (stereo not given),inactive
2,CC(C)(C)N,inactive
3,Cc1ccc2c(Cl)cc(Cl)c(O)c2n1,1.68 µM (active)
4,CC(C)=CCC/C(C)=C/C=N/O,inactive
5,CC(C)Cc1nccs1,inactive
6,Cc1c(N=C=O)cccc1N=C=O,inactive
7,Cc1cc(C)n(CO)n1,inactive
8,O=C(O)COCC(=O)O,inactive
9,CC1(C)C(=O)NC(=O)N1CO,inactive
10,C=C(C)C(=O)OCCCCCCCCCCOC(=O)C(=C)C,inactive
11,CCC(CC)C(=O)O,inactive
12,CC(C)(Cc1c[nH]c2ccccc12)NCC(O)COc1ccccc1C#N (stereo not given),23.7 µM (active)
13,Nc1cccc2c(=O)[nH][nH]c(=O)c12,inactive
14,CCCCCCCCCCCCSCCOCCO,inactive
15,O=C(OCCCCCOC(=O)c1ccccc1)c1ccccc1,inactive
16,COc1ccc(C(=O)Nc2ccccc2)cc1[N+](=O)[O-],inactive
17,CC(C(=O)O)c1ccc2c(c1)Cc1cccnc1O2 (stereo not given),inactive
18,C=CC(=O)OCCCCCCCCCC,inactive
19,CC1=C(C)C(=O)C(C(CCCCCC(=O)O)c2ccccc2)=C(C)C1=O (stereo not given),inactive
20,CC(=O)Nc1ccccc1O,inactive

row,Compound,Potency
1,C=CC(O)CCCCC (stereo not given),inactive
2,O=C(OCCOCCOCCOC(=O)c1ccccc1)c1ccccc1,inactive
3,CC[C@H](NC(C)C)[C@H](O)c1ccc(O)c2[nH]c(=O)ccc12,inactive
4,CC(C)=CCC[C@H](C)CCO,inactive
5,O=C(O)CNc1ccccc1,inactive
6,CCCCCCCCCCCCCCCCN,inactive
7,O=c1[nH]nc(-c2ccc([N+](=O)[O-])o2)o1,inactive
8,Nc1nc(Cl)nc2c1ncn2[C@H]1C[C@H](O)[C@@H](CO)O1,298 nM (active) and 48.2 nM (active)
9,CC(C)CCCCCOC(=O)CS,inactive
10,CC(C)CC(C)(C)C,inactive
11,O=C(O)c1ccccc1[N+](=O)[O-],inactive
12,CCOc1ccccc1O,inactive
13,O=C(Cl)c1cc(Cl)cc(Cl)c1,inactive
14,O=c1[nH][nH]c2ccccc12,inactive
15,O=C(N[C@@H](Cc1ccccc1)[C@@H](O)C(=O)N1C[C@@H](O)[C@@H](O)C1)c1cc2cc(Cl)ccc2[nH]1,61.1 µM (active)
16,OCCOc1cccc(OCCO)c1,inactive
17,C[C@@H](O)[C@H]1C(=O)N2C(C(=O)O)=C(S[C@@H]3CN[C@H](CNS(N)(=O)=O)C3)[C@H](C)[C@H]12,inactive
18,FC(F)(Cl)C(F)(Cl)Cl,inactive
19,CC(=O)c1ccc(Cl)c(Cl)c1Cl,inactive
20,N#CCCCC(C#N)CCC#N (stereo not given),inactive

# Source: PubChem BioAssay (Tox21)
